Data as given in PubChem BioAssay.
Unmarked numbers belong to inactive results. For some assays here: Entries with a potency or affinity are not part of this list. Calls of active or inactive are those of the source. Unless noted, no rule for the calls is given here.

Experiments:
[1] = antimalarial activity against Dd2 strain (AID 2302;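 active = growth inhibition above 50% at the single 2 µM test dose, taken to imply half-maximal potency below 2 µM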;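 also: 0% = DMSO untreated growth and 100% = chloroquine plus artemisinin killed control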); conditions: P. falciparum Dd2 in RBCs, LDH growth readout, 72 h; at 2 µM; hits give high values
[2] = target: L-lactate dehydrogenase (Plasmodium falciparum (isolate CDC / Honduras)) (UniProt Q27743); experiment: PfLDH activity inhibition – cell lysate, 3D7 strain, counter-screen for P. falciparum growth inhibition project (AID 2304);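 also: 0% = vehicle and 100% = reference inhibitor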; conditions: P. falciparum 3D7 crude extract, LDH APAD/NBT absorbance; at 2 µM; hits give high values
Sequence of L-lactate dehydrogenase (Plasmodium falciparum (isolate CDC / Honduras)) (Q27743 whole entry, looked up): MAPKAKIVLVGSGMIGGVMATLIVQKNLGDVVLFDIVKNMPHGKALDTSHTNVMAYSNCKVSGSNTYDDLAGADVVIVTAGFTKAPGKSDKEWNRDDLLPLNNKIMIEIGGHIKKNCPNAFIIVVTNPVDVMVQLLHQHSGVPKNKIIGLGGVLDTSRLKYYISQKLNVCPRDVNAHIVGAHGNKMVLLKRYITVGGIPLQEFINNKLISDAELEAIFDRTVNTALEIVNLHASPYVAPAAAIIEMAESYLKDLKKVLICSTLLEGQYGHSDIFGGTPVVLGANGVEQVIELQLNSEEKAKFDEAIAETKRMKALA

[3] = inhibition of 3D7 malaria parasite growth – strain 3D7 (AID 2306);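 also: 0% = DMSO wells and 100% = chloroquine plus artemisinin control wells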; conditions: P. falciparum 3D7 erythrocytic growth, LDH absorbance, 72 h; at 2 µM; hits give high values
[4] = target: Calcium-dependent protein kinase 1 (Plasmodium falciparum (isolate 3D7)) (UniProt P62344); experiment: PfCDPK1 kinase inhibitors, biochemical, TCAMS library (AID 1159585; cut-off not given, nearly all actives have IC50 up to about 0.98 µM;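 also: inhibitors leave more ATP so luminescence rises with inhibition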); conditions: recombinant PfCDPK1, Kinase-Glo ATP depletion luminescence
Sequence of Calcium-dependent protein kinase 1 (Plasmodium falciparum (isolate 3D7)) (P62344 whole entry, looked up): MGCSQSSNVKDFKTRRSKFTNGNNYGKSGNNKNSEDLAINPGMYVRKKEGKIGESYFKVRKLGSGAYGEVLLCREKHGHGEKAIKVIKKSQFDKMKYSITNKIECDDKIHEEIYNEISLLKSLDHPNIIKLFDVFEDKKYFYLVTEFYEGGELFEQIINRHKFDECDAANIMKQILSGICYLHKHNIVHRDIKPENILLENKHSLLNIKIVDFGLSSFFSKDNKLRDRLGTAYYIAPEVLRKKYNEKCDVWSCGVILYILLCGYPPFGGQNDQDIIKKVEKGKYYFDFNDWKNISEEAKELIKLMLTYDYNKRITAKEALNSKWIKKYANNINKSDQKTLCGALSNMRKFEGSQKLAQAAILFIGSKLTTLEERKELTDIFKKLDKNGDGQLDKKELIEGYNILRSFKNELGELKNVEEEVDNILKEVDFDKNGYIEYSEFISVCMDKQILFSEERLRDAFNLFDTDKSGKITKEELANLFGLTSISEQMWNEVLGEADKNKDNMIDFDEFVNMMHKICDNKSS

[5] = target: Plasmodium falciparum protein kinase 6 (PK6, PF3D7_1337100) (UniProt Q8IDW1); experiment: PfPK6 kinase inhibitors, biochemical, TCAMS library (AID 1159586); conditions: recombinant PfPK6, Kinase-Glo ATP depletion luminescence
Sequence of Plasmodium falciparum protein kinase 6 (PK6, PF3D7_1337100) (Q8IDW1 1-305): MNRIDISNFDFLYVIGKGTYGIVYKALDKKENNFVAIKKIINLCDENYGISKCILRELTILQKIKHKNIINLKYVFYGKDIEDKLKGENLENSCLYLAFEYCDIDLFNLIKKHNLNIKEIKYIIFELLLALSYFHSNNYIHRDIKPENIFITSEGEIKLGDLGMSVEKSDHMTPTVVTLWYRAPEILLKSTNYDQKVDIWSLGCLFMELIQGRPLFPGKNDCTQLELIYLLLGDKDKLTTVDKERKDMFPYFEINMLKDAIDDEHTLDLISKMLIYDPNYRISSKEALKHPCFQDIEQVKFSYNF

[6] = target: Protein kinase 7 (PK7), Plasmodium falciparum 3D7 (PF3D7_0213400) (UniProt Q7YTF7); experiment: inhibition of Plasmodium PK7 catalytic activity – biochemical, TCAMS antimalarial set, Kinase-Glo luminescence (AID 1159587); conditions: recombinant PfPK7, Kinase-Glo ATP depletion luminescence
Sequence of Protein kinase 7 (PK7), Plasmodium falciparum 3D7 (PF3D7_0213400) (Q7YTF7 1-343): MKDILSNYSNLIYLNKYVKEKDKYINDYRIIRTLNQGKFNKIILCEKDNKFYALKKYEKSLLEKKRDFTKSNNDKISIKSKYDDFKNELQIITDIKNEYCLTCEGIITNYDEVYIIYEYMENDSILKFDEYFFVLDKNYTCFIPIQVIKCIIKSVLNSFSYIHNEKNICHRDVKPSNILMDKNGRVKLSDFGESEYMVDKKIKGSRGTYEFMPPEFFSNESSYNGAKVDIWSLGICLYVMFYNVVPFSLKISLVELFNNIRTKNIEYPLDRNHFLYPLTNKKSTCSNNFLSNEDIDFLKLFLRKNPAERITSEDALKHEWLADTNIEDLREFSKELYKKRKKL

[7] = target: Calcium-dependent protein kinase 4 (Plasmodium falciparum (isolate 3D7)) (UniProt Q8IBS5); experiment: PfCDPK4 kinase inhibitors, biochemical, TCAMS library (AID 1159588; cut-off not given, nearly all actives have IC50 up to about 0.91 µM); conditions: recombinant PfCDPK4, Kinase-Glo ATP depletion luminescence
Sequence of Calcium-dependent protein kinase 4 (Plasmodium falciparum (isolate 3D7)) (Q8IBS5 whole entry, looked up): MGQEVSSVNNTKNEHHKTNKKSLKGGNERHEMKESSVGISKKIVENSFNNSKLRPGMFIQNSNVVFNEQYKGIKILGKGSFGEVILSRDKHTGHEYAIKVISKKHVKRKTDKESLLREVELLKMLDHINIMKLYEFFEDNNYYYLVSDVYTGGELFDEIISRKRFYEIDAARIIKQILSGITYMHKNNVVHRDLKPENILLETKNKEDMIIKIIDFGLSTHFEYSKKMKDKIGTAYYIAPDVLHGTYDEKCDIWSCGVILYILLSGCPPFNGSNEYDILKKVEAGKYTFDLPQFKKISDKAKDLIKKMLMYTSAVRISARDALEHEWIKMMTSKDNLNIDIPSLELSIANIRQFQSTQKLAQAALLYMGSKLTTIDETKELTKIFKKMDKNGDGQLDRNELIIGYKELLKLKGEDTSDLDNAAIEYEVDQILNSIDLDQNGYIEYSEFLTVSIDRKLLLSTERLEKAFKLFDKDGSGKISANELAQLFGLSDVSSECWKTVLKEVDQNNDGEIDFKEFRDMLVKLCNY

[8] = HepG2 cytotoxicity, primary screen, cytotoxicity control for P. falciparum antimalarial project, cell-based, ATP luminescence (AID 2303;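 active = inhibition above 50%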;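 also: 0% = DMSO wells and 100% = digitonin-killed cells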); conditions: HepG2 viability, 24-48 h, at 10 µM, hits give high values

SMILES	growth inhibition [1]	inhibition [2]	growth inhibition [3]	outcome [4]	outcome [5]	outcome [6]	outcome [7]	inhibition [8]
CC(=NNc1nc2ccccc2s1)c1ccccn1	47%	-2%	88% (active)	inactive	inactive	inactive	inactive	–
CCc1ccc(Cc2cnc3nc(N)nc(N)c3c2C)cc1CC	-1%	6%	97% (active)	inactive	inactive	inactive	inactive	–
Cc1[nH]c(C)c(-c2ccc(Oc3ccc(C(F)(F)F)cc3)cc2)c(=O)c1Br	97% (active)	-8%	97% (active)	inactive	inactive	inactive	inactive	–
Nc1nc(N)c2c(Oc3cccc(Cl)c3)cccc2n1	7%	-7%	97% (active)	inactive	inactive	inactive	inactive	–
NC(=NCC1CC1c1ccccc1)c1cccc(C(N)=NCC2CC2c2ccccc2)n1 (stereo unspecified)	-2%	0%	95% (active)	inactive	inactive	inactive	inactive	–
Cc1[nH]c(C)c(-c2ccc(Oc3ccc(Cl)cc3)cc2)c(=O)c1I	49%	5%	88% (active)	inactive	inactive	inactive	inactive	–
Cc1[nH]c(C)c(-c2ccc(Oc3ccc(S(C)=O)cc3)cc2)c(=O)c1Br (stereo unspecified)	64% (active)	0%	91% (active)	inactive	inactive	inactive	inactive	–
CN(C)S(=O)(=O)n1ncc2c3c(N)nc(N)nc3ccc21	0%	-4%	96% (active)	inactive	inactive	inactive	inactive	–
CCOC(=O)N1CCN(CCCCCNc2cc(C)nc(/N=C(\N)Nc3ccc(Cl)cc3)n2)CC1	0%	-1%	101% (active)	inactive	inactive	inactive	inactive	–
CCCOc1ccc(CNCCCCCCNCc2ccc(OCCC)c3ccccc23)c2ccccc12	96% (active)	-2%	101% (active)	inactive	inactive	inactive	inactive	–
Nc1nc(N)c2c(Oc3cc(Cl)c(Cl)c(Cl)c3)cccc2n1	92% (active)	4%	101% (active)	inactive	inactive	inactive	inactive	–
Cc1nc2nc(N)nc(N)c2c(C)c1Cc1ccc(N)cc1	-2%	-4%	97% (active)	inactive	inactive	inactive	inactive	–
Nc1nc(N)c2cc(Cc3ccccc3Cl)cnc2n1	-2%	4%	93% (active)	inactive	inactive	inactive	inactive	–
Nc1nc(Cc2ccc(Cl)cc2)nc(Cc2ccc(Cl)cc2)n1	-2%	2%	85% (active)	inactive	inactive	inactive	inactive	–
Nc1nnc(-c2ccc(Cl)c(Br)c2)c(N)n1	-3%	-3%	86% (active)	inactive	inactive	inactive	inactive	–
CC(=NNC(=S)NCc1ccco1)c1ccccn1	100% (active)	-6%	99% (active)	inactive	inactive	inactive	inactive	–
COc1cccc2c(O)c(CNC3CCCCC3)ccc12	98% (active)	3%	100% (active)	inactive	inactive	inactive	inactive	–
CCCCOc1c(CCNCCCCNCCc2cc(OC)c3ccccc3c2OCCCC)cc(OC)c2ccccc12	47%	7%	91% (active)	inactive	inactive	inactive	inactive	–
Nc1nc(N)c2c(Sc3ccc(F)cc3)cccc2n1	-3%	3%	88% (active)	inactive	inactive	inactive	inactive	–

SMILES	growth inhibition [1]	inhibition [2]	growth inhibition [3]	outcome [4]	outcome [5]	outcome [6]	outcome [7]	inhibition [8]
Nc1nc(N)c2c(ccc3[nH]c(-c4ccccc4Cl)nc32)n1	101% (active)	-1%	101% (active)	inactive	inactive	inactive	inactive	–
CCCCNCc1cc(Cl)c2ccccc2c1O	100% (active)	0%	102% (active)	inactive	inactive	inactive	inactive	–
CCCc1cc(OC)c(CC2c3cc(O)c(Cl)cc3C(c3ccccc3)CN2C)cc1OC (stereo unspecified)	100% (active)	4%	100% (active)	inactive	inactive	inactive	inactive	–
CCCCNCCOc1ccc(-c2nc(-c3ccccc3)c(-c3ccccc3)[nH]2)cc1	34%	-5%	100% (active)	inactive	inactive	inactive	inactive	–
Nc1nc(N)c2c(ccc3c2ccn3Cc2ccc3c(c2)OCO3)n1	95% (active)	-3%	100% (active)	inactive	inactive	inactive	inactive	–
CC(C)C(=O)Nc1c(F)cc(F)cc1CCc1ccc(O)cc1	91% (active)	2%	90% (active)	inactive	inactive	inactive	inactive	–
O=C(NCCCCN1CCN(c2nsc3ccccc23)CC1)c1ccccc1C(=O)NCCCCN1CCN(c2nsc3ccccc23)CC1	22%	-8%	100% (active)	inactive	inactive	inactive	inactive	–
COc1cc(Cc2cnc(N)nc2N)cc(OCCCC(=O)O)c1OC	-3%	3%	84% (active)	inactive	inactive	inactive	inactive	–
Cc1nc2ccc(S(=O)(=O)Nc3ccc(C(=O)N[C@@H](CCC(=O)O)C(=O)O)cc3)cc2c(=O)[nH]1	2%	7%	94% (active)	inactive	inactive	inactive	inactive	–
Cc1[nH]c(C)c(-c2ccc(Sc3ccc(Cl)cc3)cc2)c(=O)c1Br	97% (active)	0%	98% (active)	inactive	inactive	inactive	inactive	–
CC(C)c1ccc2c(c1)C(=O)c1ccc(C(=O)O)cc1S2(=O)=O	83% (active)	-4%	93% (active)	inactive	inactive	inactive	inactive	–
Nc1nc(N)c2c(n1)CCc1cc(Br)ccc1-2	4%	6%	87% (active)	inactive	inactive	inactive	inactive	–
CC(=O)Nc1cccc(Nc2c3ccccc3nc3ccccc23)c1	–	5%	82% (active)	inactive	inactive	inactive	inactive	31%
Cc1nc(N)nc(N)c1-c1ccc(Br)c(Br)c1	1%	-2%	94% (active)	inactive	inactive	inactive	inactive	–
COc1ccc2nc3cc(Cl)ccc3c(Nc3ccc(Oc4ccc(Nc5c6ccc(Cl)cc6nc6ccc(OC)cc56)cc4)cc3)c2c1	93% (active)	7%	86% (active)	inactive	inactive	inactive	inactive	–
CCCCCCn1ccc2c3c(N)nc(N)nc3ccc21	91% (active)	0%	99% (active)	inactive	inactive	inactive	inactive	–
N=C(N)c1nc2ccccc2s1	–	-1%	87% (active)	inactive	inactive	inactive	inactive	1%
COc1ccc(NC(=O)c2ccc(-c3cccc(OCc4ccccc4)c3)cc2)cc1N1CCN(C)CC1	–	-1%	85% (active)	inactive	inactive	inactive	inactive	29%
Nc1[nH]c2ccccc2c(=O)c1-c1nc2ccccc2s1	–	-6%	97% (active)	inactive	inactive	inactive	inactive	16%
